# A number with no mark means an inactive call.
# Key:
# Assay in all cases: log2 ratio of Biotin-Ahx-Ub-VS probe labelling (fragment/DMSO); higher = less target engagement (more negative = stronger competition), active = hit call of the paper (q ≤ 0.05, log2 ratio ≤ -1)
# Details in all cases: compound concentration: 200 uM; treatment time: 3 h
# USP9X = USP9X (UniProt Q93008)
# In short: (§1)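 HEK293T lysate (495 µg per sample, in Tris/CHAPS/IGEPAL buffer with protease inhibitors) was treated in triplicate with fragment at 200 µM or with DMSO for 3 h. It was then treated with Biotin-Ahx-Ub-VS (0.5 µM final) for 1 h. Labelled DUBs were NeutrAvidin-enriched, digested with LysC and trypsin, and run by diaPASEF LC-MS/MS. Spectronaut label-free quantities were global-median-normalised. Values are average log2 ratios fragment/DMSO by unpaired t-test, using proteins with ≥2 unique peptides.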
# UniProt O00487 = target: UniProt O00487
# In short: as §1
# UniProt O00507 = target: UniProt O00507
# In short: as §1
# UniProt P51784 = target: UniProt P51784
# In short: as §1
# UniProt Q5T2D3 = target: T1, UniProt Q5T2D3
# T1 sequence (whole entry): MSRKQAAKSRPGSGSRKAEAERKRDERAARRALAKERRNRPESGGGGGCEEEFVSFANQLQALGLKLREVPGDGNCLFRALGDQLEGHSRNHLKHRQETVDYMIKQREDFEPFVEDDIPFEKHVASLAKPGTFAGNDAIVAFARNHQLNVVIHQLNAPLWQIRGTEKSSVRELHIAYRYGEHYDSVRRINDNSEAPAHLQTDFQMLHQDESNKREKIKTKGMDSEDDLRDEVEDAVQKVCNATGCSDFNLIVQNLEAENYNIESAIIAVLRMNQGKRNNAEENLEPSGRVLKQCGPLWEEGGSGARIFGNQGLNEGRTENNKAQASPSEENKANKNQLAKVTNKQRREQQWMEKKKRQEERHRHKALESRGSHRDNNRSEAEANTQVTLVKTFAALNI
# In short: as §1
# UniProt Q8TE49 = target: T2, UniProt Q8TE49
# T2 sequence (whole entry): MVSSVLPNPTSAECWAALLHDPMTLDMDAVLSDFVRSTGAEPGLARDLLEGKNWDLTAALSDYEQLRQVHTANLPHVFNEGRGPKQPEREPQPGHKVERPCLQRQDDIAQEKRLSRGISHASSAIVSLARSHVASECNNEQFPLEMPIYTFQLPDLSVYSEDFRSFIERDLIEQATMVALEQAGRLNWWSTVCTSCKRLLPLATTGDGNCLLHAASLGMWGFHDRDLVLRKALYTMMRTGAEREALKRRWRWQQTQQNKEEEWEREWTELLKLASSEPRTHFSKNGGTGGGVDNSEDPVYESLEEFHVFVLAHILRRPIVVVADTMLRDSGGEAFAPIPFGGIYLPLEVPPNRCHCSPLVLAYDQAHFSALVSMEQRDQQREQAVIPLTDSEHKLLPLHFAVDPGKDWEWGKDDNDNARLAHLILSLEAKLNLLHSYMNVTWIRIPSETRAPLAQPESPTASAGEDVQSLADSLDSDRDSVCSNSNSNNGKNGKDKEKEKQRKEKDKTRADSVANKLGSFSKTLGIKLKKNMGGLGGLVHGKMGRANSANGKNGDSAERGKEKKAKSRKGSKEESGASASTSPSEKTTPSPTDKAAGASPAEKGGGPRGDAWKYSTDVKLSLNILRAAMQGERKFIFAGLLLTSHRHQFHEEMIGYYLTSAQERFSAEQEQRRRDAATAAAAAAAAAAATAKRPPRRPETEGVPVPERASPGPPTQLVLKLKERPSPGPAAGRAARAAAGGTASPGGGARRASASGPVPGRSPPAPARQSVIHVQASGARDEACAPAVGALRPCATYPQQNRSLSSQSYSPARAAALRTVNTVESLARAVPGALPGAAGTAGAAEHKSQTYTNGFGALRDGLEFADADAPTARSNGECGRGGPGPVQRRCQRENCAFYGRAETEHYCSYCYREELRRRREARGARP
# In short: as §1
# UniProt Q9P2H5 = target: T3, UniProt Q9P2H5
# T3 sequence (whole entry): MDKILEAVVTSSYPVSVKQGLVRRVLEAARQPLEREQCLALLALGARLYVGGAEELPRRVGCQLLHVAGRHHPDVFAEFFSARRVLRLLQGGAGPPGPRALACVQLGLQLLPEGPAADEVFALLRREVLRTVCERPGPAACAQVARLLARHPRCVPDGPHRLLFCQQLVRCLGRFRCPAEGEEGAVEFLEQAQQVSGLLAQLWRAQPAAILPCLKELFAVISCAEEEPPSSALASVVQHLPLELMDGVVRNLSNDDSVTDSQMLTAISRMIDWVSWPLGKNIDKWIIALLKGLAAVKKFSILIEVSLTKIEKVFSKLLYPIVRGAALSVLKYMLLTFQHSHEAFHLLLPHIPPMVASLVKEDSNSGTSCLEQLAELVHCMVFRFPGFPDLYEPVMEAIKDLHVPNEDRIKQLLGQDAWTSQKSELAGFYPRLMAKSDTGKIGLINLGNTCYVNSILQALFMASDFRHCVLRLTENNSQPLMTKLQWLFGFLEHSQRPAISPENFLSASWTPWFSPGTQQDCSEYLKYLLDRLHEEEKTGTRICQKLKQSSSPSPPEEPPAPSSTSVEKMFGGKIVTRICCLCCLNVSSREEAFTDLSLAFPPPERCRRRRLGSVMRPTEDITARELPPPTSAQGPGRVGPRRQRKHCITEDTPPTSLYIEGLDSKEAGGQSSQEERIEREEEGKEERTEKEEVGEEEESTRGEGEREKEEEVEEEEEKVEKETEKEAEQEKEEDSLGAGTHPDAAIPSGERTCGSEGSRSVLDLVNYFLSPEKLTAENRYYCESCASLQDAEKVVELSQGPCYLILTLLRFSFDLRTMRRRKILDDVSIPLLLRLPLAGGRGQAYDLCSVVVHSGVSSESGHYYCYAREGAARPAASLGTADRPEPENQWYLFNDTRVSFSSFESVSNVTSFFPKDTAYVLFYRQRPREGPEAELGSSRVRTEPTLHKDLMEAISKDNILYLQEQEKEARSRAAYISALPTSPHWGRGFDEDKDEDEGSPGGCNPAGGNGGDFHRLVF
# In short: as §1
# UniProt Q9UGI0 = target: T4, UniProt Q9UGI0
# T4 sequence (whole entry): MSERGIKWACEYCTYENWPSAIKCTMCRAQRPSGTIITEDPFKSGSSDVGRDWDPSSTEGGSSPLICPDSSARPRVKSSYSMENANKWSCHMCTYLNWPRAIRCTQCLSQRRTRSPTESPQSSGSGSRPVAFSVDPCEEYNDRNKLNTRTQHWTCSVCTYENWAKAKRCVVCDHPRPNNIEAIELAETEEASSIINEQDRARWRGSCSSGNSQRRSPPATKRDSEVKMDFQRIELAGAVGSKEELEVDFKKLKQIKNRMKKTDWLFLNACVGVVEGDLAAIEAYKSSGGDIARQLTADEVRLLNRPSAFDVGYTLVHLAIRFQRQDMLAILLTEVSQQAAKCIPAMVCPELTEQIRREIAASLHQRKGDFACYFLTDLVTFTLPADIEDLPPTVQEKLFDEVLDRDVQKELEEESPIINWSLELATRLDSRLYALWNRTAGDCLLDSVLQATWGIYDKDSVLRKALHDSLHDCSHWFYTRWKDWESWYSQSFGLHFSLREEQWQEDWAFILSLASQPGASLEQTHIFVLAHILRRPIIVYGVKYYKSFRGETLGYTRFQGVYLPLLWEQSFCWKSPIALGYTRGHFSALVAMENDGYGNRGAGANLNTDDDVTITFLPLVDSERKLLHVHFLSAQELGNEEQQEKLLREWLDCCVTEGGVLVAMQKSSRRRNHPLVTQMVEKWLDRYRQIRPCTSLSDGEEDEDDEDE
# In short: as §1
# YOD1 = target: T5, YOD1 (UniProt Q5VVQ6)
# T5 sequence (whole entry): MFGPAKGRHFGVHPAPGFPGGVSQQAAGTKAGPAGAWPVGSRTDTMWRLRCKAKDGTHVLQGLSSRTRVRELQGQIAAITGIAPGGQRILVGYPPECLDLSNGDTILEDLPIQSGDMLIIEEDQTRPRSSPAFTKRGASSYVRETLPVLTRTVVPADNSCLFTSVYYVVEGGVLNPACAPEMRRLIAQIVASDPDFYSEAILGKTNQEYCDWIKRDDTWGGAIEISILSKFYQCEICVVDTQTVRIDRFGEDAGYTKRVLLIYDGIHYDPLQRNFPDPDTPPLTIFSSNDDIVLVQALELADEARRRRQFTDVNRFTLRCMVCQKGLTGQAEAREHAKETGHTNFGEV
# In short: as §1
# USP9X, sequence (Q93008 whole entry, the tested form may be a part): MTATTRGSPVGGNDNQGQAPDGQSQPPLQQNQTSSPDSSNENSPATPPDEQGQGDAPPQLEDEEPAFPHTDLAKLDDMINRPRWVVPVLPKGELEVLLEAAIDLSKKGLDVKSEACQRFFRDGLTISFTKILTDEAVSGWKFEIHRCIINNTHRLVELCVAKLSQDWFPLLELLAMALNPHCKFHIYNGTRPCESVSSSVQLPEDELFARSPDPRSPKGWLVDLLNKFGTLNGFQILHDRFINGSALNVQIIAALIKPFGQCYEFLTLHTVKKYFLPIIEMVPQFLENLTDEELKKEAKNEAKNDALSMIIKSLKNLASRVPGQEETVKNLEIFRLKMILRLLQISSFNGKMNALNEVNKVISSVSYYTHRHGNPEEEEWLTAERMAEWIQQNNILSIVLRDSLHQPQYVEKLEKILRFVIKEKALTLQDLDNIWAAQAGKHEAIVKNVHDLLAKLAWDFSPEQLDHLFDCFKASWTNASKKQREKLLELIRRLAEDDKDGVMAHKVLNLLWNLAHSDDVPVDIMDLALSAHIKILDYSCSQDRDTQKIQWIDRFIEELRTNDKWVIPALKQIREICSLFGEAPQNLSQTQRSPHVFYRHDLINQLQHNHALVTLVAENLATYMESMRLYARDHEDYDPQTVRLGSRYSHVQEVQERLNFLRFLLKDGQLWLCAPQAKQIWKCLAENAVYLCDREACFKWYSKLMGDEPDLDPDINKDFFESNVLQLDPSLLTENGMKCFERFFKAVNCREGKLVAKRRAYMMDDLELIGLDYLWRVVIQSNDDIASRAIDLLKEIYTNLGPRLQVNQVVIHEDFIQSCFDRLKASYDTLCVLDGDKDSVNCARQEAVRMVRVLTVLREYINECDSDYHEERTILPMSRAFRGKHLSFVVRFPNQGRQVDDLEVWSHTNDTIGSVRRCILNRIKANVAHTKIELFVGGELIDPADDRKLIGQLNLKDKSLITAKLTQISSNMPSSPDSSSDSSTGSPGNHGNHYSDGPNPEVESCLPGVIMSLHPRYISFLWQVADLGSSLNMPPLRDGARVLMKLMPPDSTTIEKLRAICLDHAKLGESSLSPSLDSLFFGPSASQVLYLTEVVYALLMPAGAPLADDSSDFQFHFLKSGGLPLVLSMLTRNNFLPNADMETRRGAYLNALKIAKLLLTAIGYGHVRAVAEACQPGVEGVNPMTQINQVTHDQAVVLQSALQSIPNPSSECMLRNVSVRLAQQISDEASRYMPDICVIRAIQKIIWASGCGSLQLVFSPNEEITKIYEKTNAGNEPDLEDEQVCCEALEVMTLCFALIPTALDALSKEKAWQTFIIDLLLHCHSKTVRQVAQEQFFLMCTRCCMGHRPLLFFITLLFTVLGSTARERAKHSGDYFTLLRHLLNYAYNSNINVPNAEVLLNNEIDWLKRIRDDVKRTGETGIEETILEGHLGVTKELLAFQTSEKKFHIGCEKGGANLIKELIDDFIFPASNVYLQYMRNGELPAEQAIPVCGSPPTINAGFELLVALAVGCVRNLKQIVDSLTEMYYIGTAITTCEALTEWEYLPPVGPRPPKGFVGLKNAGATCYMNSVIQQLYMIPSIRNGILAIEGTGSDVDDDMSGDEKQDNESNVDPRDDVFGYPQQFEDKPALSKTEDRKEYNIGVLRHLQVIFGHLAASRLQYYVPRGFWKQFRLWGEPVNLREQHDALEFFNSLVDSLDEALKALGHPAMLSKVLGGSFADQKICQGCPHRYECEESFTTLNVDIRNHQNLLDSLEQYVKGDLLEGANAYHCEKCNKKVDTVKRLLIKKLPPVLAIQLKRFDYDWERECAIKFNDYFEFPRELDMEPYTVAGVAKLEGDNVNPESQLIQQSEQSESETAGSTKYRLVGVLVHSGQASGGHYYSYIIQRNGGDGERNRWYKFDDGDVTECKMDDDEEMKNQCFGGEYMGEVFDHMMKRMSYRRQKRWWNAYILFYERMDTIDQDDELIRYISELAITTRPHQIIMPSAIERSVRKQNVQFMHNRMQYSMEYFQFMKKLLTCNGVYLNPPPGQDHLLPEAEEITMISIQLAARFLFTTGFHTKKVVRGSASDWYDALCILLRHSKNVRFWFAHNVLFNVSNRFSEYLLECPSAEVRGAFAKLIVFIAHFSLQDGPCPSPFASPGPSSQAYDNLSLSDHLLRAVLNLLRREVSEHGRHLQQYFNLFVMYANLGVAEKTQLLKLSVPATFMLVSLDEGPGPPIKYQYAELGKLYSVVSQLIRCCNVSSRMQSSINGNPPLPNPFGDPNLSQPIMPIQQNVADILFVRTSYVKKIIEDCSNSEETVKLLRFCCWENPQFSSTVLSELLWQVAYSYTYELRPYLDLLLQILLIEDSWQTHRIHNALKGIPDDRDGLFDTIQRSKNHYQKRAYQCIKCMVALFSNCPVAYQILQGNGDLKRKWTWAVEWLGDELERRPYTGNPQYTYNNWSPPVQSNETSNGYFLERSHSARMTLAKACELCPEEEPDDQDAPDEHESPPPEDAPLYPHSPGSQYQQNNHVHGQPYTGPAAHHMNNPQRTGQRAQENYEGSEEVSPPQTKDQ
# UniProt P51784, sequence (P51784 whole entry): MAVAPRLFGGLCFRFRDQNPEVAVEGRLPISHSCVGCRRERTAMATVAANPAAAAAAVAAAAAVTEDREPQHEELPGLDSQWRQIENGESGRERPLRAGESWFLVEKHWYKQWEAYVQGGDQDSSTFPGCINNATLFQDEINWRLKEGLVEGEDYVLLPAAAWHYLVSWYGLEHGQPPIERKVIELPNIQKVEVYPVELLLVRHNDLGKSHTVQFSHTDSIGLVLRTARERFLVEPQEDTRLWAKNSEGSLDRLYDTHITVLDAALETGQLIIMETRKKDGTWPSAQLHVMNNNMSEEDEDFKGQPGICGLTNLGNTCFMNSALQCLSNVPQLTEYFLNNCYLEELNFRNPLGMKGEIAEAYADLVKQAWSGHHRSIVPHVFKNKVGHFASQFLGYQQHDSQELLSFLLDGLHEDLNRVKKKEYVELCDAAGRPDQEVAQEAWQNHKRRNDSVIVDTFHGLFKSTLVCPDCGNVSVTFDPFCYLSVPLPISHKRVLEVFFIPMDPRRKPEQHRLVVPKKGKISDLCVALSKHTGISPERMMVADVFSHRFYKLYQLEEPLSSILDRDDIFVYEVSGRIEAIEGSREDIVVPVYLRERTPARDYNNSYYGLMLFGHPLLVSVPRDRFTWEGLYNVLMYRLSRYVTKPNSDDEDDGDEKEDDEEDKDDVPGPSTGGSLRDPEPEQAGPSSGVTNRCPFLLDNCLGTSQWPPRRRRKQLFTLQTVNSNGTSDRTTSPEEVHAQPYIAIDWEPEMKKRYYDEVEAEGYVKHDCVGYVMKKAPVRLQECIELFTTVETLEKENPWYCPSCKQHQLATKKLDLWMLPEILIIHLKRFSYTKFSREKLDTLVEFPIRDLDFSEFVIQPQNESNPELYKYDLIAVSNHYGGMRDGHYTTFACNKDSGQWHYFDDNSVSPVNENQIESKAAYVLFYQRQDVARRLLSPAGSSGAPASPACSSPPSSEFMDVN
# UniProt O00487, sequence (O00487 whole entry): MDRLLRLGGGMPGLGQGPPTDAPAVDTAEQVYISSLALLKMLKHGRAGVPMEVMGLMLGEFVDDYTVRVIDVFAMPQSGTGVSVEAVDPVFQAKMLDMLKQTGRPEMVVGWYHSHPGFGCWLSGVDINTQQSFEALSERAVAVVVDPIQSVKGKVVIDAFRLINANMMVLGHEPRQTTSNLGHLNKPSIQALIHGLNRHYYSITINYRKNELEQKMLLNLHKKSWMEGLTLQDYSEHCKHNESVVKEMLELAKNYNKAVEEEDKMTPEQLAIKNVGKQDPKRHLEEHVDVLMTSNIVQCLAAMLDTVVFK
smiles,measurement,setting,value
O=C(CCl)N1CCCC1c1ccsc1 (centres undefined),log2 ratio of Biotin-Ahx-Ub-VS probe labelling,USP9X,-0.231
same,log2 ratio of Biotin-Ahx-Ub-VS probe labelling,UniProt O00487,-0.138
same,log2 ratio of Biotin-Ahx-Ub-VS probe labelling,UniProt O00507,-0.118
same,log2 ratio of Biotin-Ahx-Ub-VS probe labelling,UniProt P51784,-0.115
same,log2 ratio of Biotin-Ahx-Ub-VS probe labelling,UniProt Q5T2D3,-0.188
same,log2 ratio of Biotin-Ahx-Ub-VS probe labelling,UniProt Q8TE49,-0.72
same,log2 ratio of Biotin-Ahx-Ub-VS probe labelling,UniProt Q9P2H5,-0.412
same,log2 ratio of Biotin-Ahx-Ub-VS probe labelling,UniProt Q9UGI0,-1.53 (active)
same,log2 ratio of Biotin-Ahx-Ub-VS probe labelling,YOD1,0.14

# — the supplement of paper PMC11732987, “Enantioselective OTUD7B fragment discovery through chemoproteomics screening and high-throughput optimisation” (Communications Chemistry, 2025)
